The campaign covered roughly 5,500 compounds. About 2,000 (36%) were called active. Another 18% or so got no clear call; they are omitted. No stated cut-off is given here; in the data, active means normalized growth mostly below about 0.91 (no sharp cut-off); inconclusive means no clear call, values can overlap the other calls; inactive means mostly above about 0.92. The list shows a part of the results.
Assay: chemical genetic growth profiling, strain panel (AID 1159580);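 further: tested at 20 µM; growth read once vehicle control cultures reached saturation at 30 °C; 1 = growth at the plate median or of vehicle wells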
Conditions: growth OD

Measured: normalized growth

COc1ccc(C(=O)c2ccccc2)c(O)c1
inactive: S. cerevisiae deletion strains, locus YLR058C, strain SHM2, stronger effect = lower value 0.945 | S. cerevisiae deletion strains, locus YLR268W, strain sec22, stronger effect = lower value 0.917 | S. cerevisiae deletion strains, locus YLR357W, strain rsc2, stronger effect = lower value 0.857 | S. cerevisiae deletion strains, locus YLR371W, strain rom2, stronger effect = lower value 0.918 | S. cerevisiae deletion strains, locus YML016C, strain PPZ1, stronger effect = lower value 0.932 | S. cerevisiae deletion strains, locus YMR307W, strain GAS1, stronger effect = lower value 0.62 | S. cerevisiae deletion strains, locus YNL067W, strain RPL9B, stronger effect = lower value 0.889 | S. cerevisiae deletion strains, locus YNL128W, strain TEP1, stronger effect = lower value 0.934 | S. cerevisiae deletion strains, locus YNL153C, strain GIM3, stronger effect = lower value 0.937 | S. cerevisiae deletion strains, locus YNL183C, strain NPR1, stronger effect = lower value 0.851 | S. cerevisiae deletion strains, locus YNL250W, strain rad50, stronger effect = lower value 0.915 | S. cerevisiae deletion strains, locus YNL322C, strain KRE1, stronger effect = lower value 0.93 | S. cerevisiae deletion strains, locus YNR052C, strain pop2, stronger effect = lower value 0.923 | S. cerevisiae deletion strains, locus YOL012C, strain htz1 1.24 | S. cerevisiae deletion strains, locus YOR061W, strain CKA2, stronger effect = lower value 0.936 | S. cerevisiae deletion strains, locus YOR069W, strain VPS5, stronger effect = lower value 0.959 | S. cerevisiae deletion strains, locus YOR231W, strain MKK1, stronger effect = lower value 0.878 | S. cerevisiae deletion strains, locus YPL055C, strain LGE1, stronger effect = lower value 0.773 | S. cerevisiae deletion strains, locus YPL241C, strain CIN2, stronger effect = lower value 0.94 | S. cerevisiae strains, strain wild type, stronger effect = lower value 0.911
active: S. cerevisiae deletion strains, locus YJR075W, strain HOC1, stronger effect = lower value 0.848 | S. cerevisiae deletion strains, locus YKL009W, strain mrt4, stronger effect = lower value 0.835 | S. cerevisiae deletion strains, locus YKL068W, stronger effect = lower value 0.91 | S. cerevisiae deletion strains, locus YKL085W, strain MDH1 (second series), stronger effect = lower value 0.895 | S. cerevisiae deletion strains, locus YKL085W, strain MDH1, stronger effect = lower value 0.895 | S. cerevisiae deletion strains, locus YKL160W, strain elf1, stronger effect = lower value 0.764 | S. cerevisiae deletion strains, locus YKL190W, strain CNB1, stronger effect = lower value 0.913 | S. cerevisiae deletion strains, locus YKR001C, strain vps1, stronger effect = lower value 0.553 | S. cerevisiae deletion strains, locus YKR026C, strain gcn3, stronger effect = lower value 0.804 | S. cerevisiae deletion strains, locus YKR091W, strain srl3, stronger effect = lower value 0.874 | S. cerevisiae deletion strains, locus YLL001W, strain dnm1, stronger effect = lower value 0.734 | S. cerevisiae deletion strains, locus YLL026W, stronger effect = lower value 0.841 | S. cerevisiae deletion strains, locus YLL041C, strain sdh2, stronger effect = lower value 0.861 | S. cerevisiae deletion strains, locus YLR027C, strain aat2, stronger effect = lower value 0.807 | S. cerevisiae deletion strains, locus YLR039C, strain RIC1, stronger effect = lower value 0.441 | S. cerevisiae deletion strains, locus YLR102C, strain apc9, stronger effect = lower value 0.906 | S. cerevisiae deletion strains, locus YLR113W, strain HOG1, stronger effect = lower value 0.836 | S. cerevisiae deletion strains, locus YLR221C, strain rsa3, stronger effect = lower value 0.74 | S. cerevisiae deletion strains, locus YLR258W, strain gsy2, stronger effect = lower value 0.815 | S. cerevisiae deletion strains, locus YLR262C, strain YPT6 (second series), stronger effect = lower value 0.408 | S. cerevisiae deletion strains, locus YLR262C, strain YPT6, stronger effect = lower value 0.526 | S. cerevisiae deletion strains, locus YLR320W, strain mms22, stronger effect = lower value 0.542 | S. cerevisiae deletion strains, locus YLR330W, strain CHS5, stronger effect = lower value 0.916 | S. cerevisiae deletion strains, locus YLR342W, strain FKS1 (second series), stronger effect = lower value 0.763 | S. cerevisiae deletion strains, locus YLR342W, strain FKS1, stronger effect = lower value 0.815 | S. cerevisiae deletion strains, locus YLR370C, strain arc18, stronger effect = lower value 0.77 | S. cerevisiae deletion strains, locus YLR384C, strain iki3, stronger effect = lower value 0.843 | S. cerevisiae deletion strains, locus YLR418C, strain cdc73, stronger effect = lower value 0.625 | S. cerevisiae deletion strains, locus YML032C, strain rad52, stronger effect = lower value 0.871 | S. cerevisiae deletion strains, locus YML120C, strain ndi1, stronger effect = lower value 0.762 | S. cerevisiae deletion strains, locus YML124C, strain tub3, stronger effect = lower value 0.899 | S. cerevisiae deletion strains, locus YMR058W, strain fet3, stronger effect = lower value 0.732 | S. cerevisiae deletion strains, locus YMR078C, strain ctf18, stronger effect = lower value 0.876 | S. cerevisiae deletion strains, locus YMR125W, strain sto1, stronger effect = lower value 0.825 | S. cerevisiae deletion strains, locus YMR129W, stronger effect = lower value 0.856 | S. cerevisiae deletion strains, locus YMR205C, strain PFK2, stronger effect = lower value 0.567 | S. cerevisiae deletion strains, locus YMR223W, strain ubp8, stronger effect = lower value 0.774 | S. cerevisiae deletion strains, locus YMR231W, strain pep5, stronger effect = lower value 0.877 | S. cerevisiae deletion strains, locus YMR263W, strain SAP30, stronger effect = lower value 0.878 | S. cerevisiae deletion strains, locus YNL071W, strain lat1, stronger effect = lower value 0.538 | S. cerevisiae deletion strains, locus YNL209W, strain ssb2, stronger effect = lower value 0.906 | S. cerevisiae deletion strains, locus YNL233W, strain BNI4, stronger effect = lower value 0.833 | S. cerevisiae deletion strains, locus YNL248C, strain rpa49, stronger effect = lower value 0.639 | S. cerevisiae deletion strains, locus YNL271C, strain bni1, stronger effect = lower value 0.882 | S. cerevisiae deletion strains, locus YNL298W, strain CLA4, stronger effect = lower value 0.859 | S. cerevisiae deletion strains, locus YNL307C, strain MCK1, stronger effect = lower value 0.538 | S. cerevisiae deletion strains, locus YNL322C, strain KRE1 (second series), stronger effect = lower value 0.862 | S. cerevisiae deletion strains, locus YNR049C, strain mso1, stronger effect = lower value 0.838 | S. cerevisiae deletion strains, locus YOL006C, strain TOP1, stronger effect = lower value 0.474 | S. cerevisiae deletion strains, locus YOL147C, strain pex11, stronger effect = lower value 0.846 | S. cerevisiae deletion strains, locus YOR001W, strain rrp6, stronger effect = lower value 0.712 | S. cerevisiae deletion strains, locus YOR070C, strain gyp1, stronger effect = lower value 0.857 | S. cerevisiae deletion strains, locus YOR080W, strain dia2, stronger effect = lower value 0.867 | S. cerevisiae deletion strains, locus YOR083W, strain WHI5, stronger effect = lower value 0.73 | S. cerevisiae deletion strains, locus YOR106W, strain vam3, stronger effect = lower value 0.682 | S. cerevisiae deletion strains, locus YOR136W, strain idh2, stronger effect = lower value 0.912 | S. cerevisiae deletion strains, locus YOR144C, strain elg1, stronger effect = lower value 0.897 | S. cerevisiae deletion strains, locus YOR184W, strain ser1, stronger effect = lower value 0.476 | S. cerevisiae deletion strains, locus YOR265W, strain rbl2, stronger effect = lower value 0.845 | S. cerevisiae deletion strains, locus YOR270C, strain vph1, stronger effect = lower value 0.419 | S. cerevisiae deletion strains, locus YOR290C, strain snf2, stronger effect = lower value 0.784 | S. cerevisiae deletion strains, locus YOR316C, strain cot1, stronger effect = lower value 0.903 | S. cerevisiae deletion strains, locus YPL051W, strain arl3, stronger effect = lower value 0.647 | S. cerevisiae deletion strains, locus YPL078C, strain atp4, stronger effect = lower value 0.599 | S. cerevisiae deletion strains, locus YPL106C, strain sse1, stronger effect = lower value 0.845 | S. cerevisiae deletion strains, locus YPL240C, strain hsp82, stronger effect = lower value 0.858 | S. cerevisiae deletion strains, locus YPL256C, strain CLN2, stronger effect = lower value 0.818 | S. cerevisiae deletion strains, locus YPR119W, strain clb2, stronger effect = lower value 0.888 | S. cerevisiae deletion strains, locus YPR141C, strain kar3, stronger effect = lower value 0.892 | S. cerevisiae deletion strains, locus YPR163C, strain tif3, stronger effect = lower value 0.844 | S. cerevisiae deletion strains, locus YPR167C, strain met16, stronger effect = lower value 0.898 | S. cerevisiae deletion strains, strain wtn01, stronger effect = lower value 0.872
